High-throughput results (PubChem)
Mcl1 Noxa PPI: disrupts binding of human Mcl-1 to Noxa peptide; Q07820; TR-FRET Mcl-1/Noxa peptide binding, 2 h; inhibition, % at 21.7 µM; 220,000 tested, 1.5% active; AID 1022;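 active means compounds that cut the protein-peptide binding signal by more than 50% relative to plate controls in a single-dose test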;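 further: His-tagged Mcl-1 with rhodamine Noxa BH3 peptide and terbium anti-His antibody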
Target sequence (Q07820 whole entry, looked up): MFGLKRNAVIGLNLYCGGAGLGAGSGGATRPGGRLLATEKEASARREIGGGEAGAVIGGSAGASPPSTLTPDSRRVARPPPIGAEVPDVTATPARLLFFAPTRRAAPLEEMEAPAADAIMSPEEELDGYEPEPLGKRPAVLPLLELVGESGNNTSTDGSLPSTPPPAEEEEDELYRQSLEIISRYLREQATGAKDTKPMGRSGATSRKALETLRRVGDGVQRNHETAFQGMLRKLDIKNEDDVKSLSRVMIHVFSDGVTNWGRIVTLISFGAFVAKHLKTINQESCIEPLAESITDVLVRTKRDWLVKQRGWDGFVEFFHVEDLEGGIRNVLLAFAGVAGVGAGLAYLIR
14-3-3 Bad inh: disrupts binding of bovine 14-3-3 zeta to phospho-Bad peptide; AID 781; inhibition, % at 21.7 µM; 220,000 tested, 0.71% active; TR-FRET 14-3-3zeta/Dy647-pBad peptide displacement, 1 h;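 active means inhibition above about 70%, limit read from the data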
Target sequence (P63103 whole entry, looked up): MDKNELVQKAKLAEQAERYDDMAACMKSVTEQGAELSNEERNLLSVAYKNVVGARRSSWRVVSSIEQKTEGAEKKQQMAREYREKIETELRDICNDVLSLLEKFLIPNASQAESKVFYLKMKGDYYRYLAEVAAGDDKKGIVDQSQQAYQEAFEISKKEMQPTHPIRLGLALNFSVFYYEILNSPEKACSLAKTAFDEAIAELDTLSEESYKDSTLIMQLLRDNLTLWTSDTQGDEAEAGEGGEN
Bim-Mcl-1: disrupts Bim peptide binding to human Mcl-1; Q07820; Bead-based flow cytometry, Bim peptide-Mcl-1 binding; inhibition, % at 10 µM; 190,000 tested, 0.1% active; in the data active means inhibition above about 40%
NCF1 inh: inhibitors of human p47phox binding; 220,000 tested, 0.53% active; inhibition, % at 24.7 µM; p47phox/p22phox peptide binding, fluorescence polarization, 2 h; AID 1274;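 active means inhibition above about 30%, limit read from the data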
Mcl1-Bid inh: disrupts binding of human Mcl-1 to Bid peptide; Q07820; TR-FRET Mcl-1/Bid-Dy647 peptide binding, 1536-well; inhibition, % at 21.7 µM; 220,000 tested, 0.97% active;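 active means compounds that cut the binding signal by more than half at the single screening dose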;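 further: His-tagged Mcl-1 with europium anti-His antibody binding Bid BH3 peptide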
Hits are given with their value; [ ] = remark or other dose. Sampled rows, rich in hits. Any-hit rate of the full collection: about 3.2%.

CCn1ncc(-c2ccnc3cc(C(=O)O)nn23)c1C was read as Mcl1 Noxa PPI inactive, 14-3-3 Bad inh 70.4, Bim-Mcl-1 inactive, NCF1 inh inactive and Mcl1-Bid inh inactive.
For O=C(NNC(=O)c1ccc2nonc2c1)Nc1ccc(Cl)cc1 the results were Mcl1 Noxa PPI inactive, 14-3-3 Bad inh inactive, NCF1 inh inactive and Mcl1-Bid inh inactive.
`COc1ccc(-c2nnc(NC(=O)CSc3ccc(Cl)cc3)s2)cc1OC` gave Mcl1 Noxa PPI inactive, 14-3-3 Bad inh inactive, Bim-Mcl-1 inactive, NCF1 inh 41 and Mcl1-Bid inh inactive.
Screening COc1ccc2nc3ccccc3nc2c1N returned Mcl1 Noxa PPI 55, 14-3-3 Bad inh inactive, NCF1 inh inactive and Mcl1-Bid inh inactive.
CCOC(=O)c1c(CSC(=N)N)n(-c2ccc(C)cc2)c2cc(Br)c(OC(C)=O)cc12 was read as Mcl1 Noxa PPI inactive, 14-3-3 Bad inh inactive, Bim-Mcl-1 inactive, NCF1 inh 37 and Mcl1-Bid inh inactive.
Screening Cc1ccccc1NC(C)C(=O)N/N=C/c1c[nH]c2ccccc12 (centres undefined) returned Mcl1 Noxa PPI inactive, 14-3-3 Bad inh inactive, Bim-Mcl-1 inactive, NCF1 inh inactive and Mcl1-Bid inh inactive.
CC(=O)Nc1cccc(NC(=O)Nc2ccc(C(C)=O)cc2)c1 was read as Mcl1 Noxa PPI inactive, 14-3-3 Bad inh inactive, Bim-Mcl-1 inactive, NCF1 inh inactive and Mcl1-Bid inh 94.
For CSc1nnc2ccc(-c3cccs3)nn12 the results were Mcl1 Noxa PPI inactive, 14-3-3 Bad inh inactive, Bim-Mcl-1 42, NCF1 inh inactive and Mcl1-Bid inh inactive.
Screening Cn1c(SCC(=O)Nc2ccc3c(c2)oc2ccccc23)nnc1-c1ccccc1 returned Mcl1 Noxa PPI inactive, 14-3-3 Bad inh 72[fluorescence artefact?], Bim-Mcl-1 inactive, NCF1 inh inactive and Mcl1-Bid inh inactive.
For CC(C)CCOc1ccc(C2CC(=O)N(C)C2=O)cc1 (centres undefined) the results were Mcl1 Noxa PPI inactive, 14-3-3 Bad inh inactive, Bim-Mcl-1 inactive, NCF1 inh inactive and Mcl1-Bid inh inactive.
`COc1ccc(/C=C(/NC(=O)c2ccco2)C(=O)N2CCCC2=O)cc1` gave Mcl1 Noxa PPI inactive, 14-3-3 Bad inh inactive, Bim-Mcl-1 inactive, NCF1 inh inactive and Mcl1-Bid inh inactive.
For Fc1ccc(-n2nnnc2-c2cnc(-c3cccs3)nc2C(F)(F)F)cc1 the results were Mcl1 Noxa PPI inactive, 14-3-3 Bad inh inactive, Bim-Mcl-1 inactive, NCF1 inh inactive and Mcl1-Bid inh inactive.
`O=C(O)CC1(CC(=O)Nc2ccccc2N2CCOCC2)CCCC1` gave Mcl1 Noxa PPI inactive, 14-3-3 Bad inh inactive, NCF1 inh inactive and Mcl1-Bid inh inactive.
Screening Nc1ncc(-c2ccc([N+](=O)[O-])cc2)cn1 returned Mcl1 Noxa PPI inactive, 14-3-3 Bad inh inactive, Bim-Mcl-1 inactive, NCF1 inh 78 and Mcl1-Bid inh inactive.
Screening O=C(O)CSc1ccc(NC(=O)Nc2ccccc2F)cc1 returned Mcl1 Noxa PPI inactive, 14-3-3 Bad inh inactive, NCF1 inh inactive and Mcl1-Bid inh inactive.
For CCOC(=O)C1C(=O)CC(=O)CC1CC(C)SCC (centres undefined) the results were Mcl1 Noxa PPI inactive, 14-3-3 Bad inh inactive, Bim-Mcl-1 inactive, NCF1 inh 79.3 and Mcl1-Bid inh inactive.
For C#CCOCCOCCOCCNc1nc(N2CCN(C(=O)[C@H](Cc3cc4ccccc4[nH]3)n3cc(C(N)CC(C)C)nn3)CC2)nc(N2CCN(C(=O)[C@H](CCC(=O)O)n3cc(C(N)[C@H](C)CC)nn3)CC2)n1 (some centres undefined) the results were Mcl1 Noxa PPI inactive, 14-3-3 Bad inh inactive, Bim-Mcl-1 inactive and Mcl1-Bid inh 63.
Screening O=C(O)c1cccc2[nH]c(C(F)(F)F)nc12 returned Mcl1 Noxa PPI inactive, 14-3-3 Bad inh inactive, Bim-Mcl-1 inactive, NCF1 inh inactive and Mcl1-Bid inh inactive.
Cc1ccc(CN2CCN(Cc3cn[nH]c3-c3cccc(F)c3)CC2CCO)o1 (centres undefined) was read as Mcl1 Noxa PPI inactive, 14-3-3 Bad inh inactive, Bim-Mcl-1 inactive, NCF1 inh inactive and Mcl1-Bid inh inactive.
Screening Cn1cc(C(=O)N/N=C/c2ccc([N+](=O)[O-])cc2)c2ccccc21 returned Mcl1 Noxa PPI 75.4, 14-3-3 Bad inh inactive, NCF1 inh inactive and Mcl1-Bid inh inactive.
Screening O=C(Cc1ccccc1)Nn1cnc2ccccc21 returned Mcl1 Noxa PPI inactive, 14-3-3 Bad inh 78, Bim-Mcl-1 inactive, NCF1 inh inactive and Mcl1-Bid inh inactive.
`CCOc1ccc(/C=C/[N+](=O)[O-])c2ccccc12` gave Mcl1 Noxa PPI 76.3, 14-3-3 Bad inh inactive, Bim-Mcl-1 inactive, NCF1 inh inactive and Mcl1-Bid inh inactive.
CCN(CC)c1ccc(NC(=O)Nc2cccc(C(C)=O)c2)cc1 was read as Mcl1 Noxa PPI 86, 14-3-3 Bad inh inactive, Bim-Mcl-1 inactive, NCF1 inh inactive and Mcl1-Bid inh inactive.
For C=CCn1c(C)cc(-c2csc(N)n2)c1C the results were Mcl1 Noxa PPI inactive, 14-3-3 Bad inh inactive, Bim-Mcl-1 inactive, NCF1 inh inactive and Mcl1-Bid inh inactive.
COc1ccccc1C(=O)COC(=O)CNS(=O)(=O)c1ccc(C)cc1 was read as Mcl1 Noxa PPI inactive, 14-3-3 Bad inh inactive, Bim-Mcl-1 inactive, NCF1 inh inactive and Mcl1-Bid inh inactive.
For Cc1cc(C(F)F)n2nc(C(=O)Nc3sc4c(c3C(N)=O)CCC4)nc2n1 the results were Mcl1 Noxa PPI 73.6, 14-3-3 Bad inh inactive, Bim-Mcl-1 inactive, NCF1 inh inactive and Mcl1-Bid inh inactive.
Screening C1=CC2CC1CC2CN1CCN(c2ccccc2)CC1 (centres undefined) returned Mcl1 Noxa PPI inactive, 14-3-3 Bad inh 75, Bim-Mcl-1 inactive, NCF1 inh inactive and Mcl1-Bid inh inactive.
For O=S(=O)(Cc1noc(-c2ccccc2Cl)n1)c1ccccn1 the results were Mcl1 Noxa PPI inactive, 14-3-3 Bad inh inactive, NCF1 inh inactive and Mcl1-Bid inh inactive.
O=C(Nc1sc2c(c1C(=O)c1ccccc1)CCCC2)c1cccnc1 was read as Mcl1 Noxa PPI inactive, 14-3-3 Bad inh inactive, Bim-Mcl-1 inactive, NCF1 inh inactive and Mcl1-Bid inh inactive.
For COC(=O)c1ccc(CNC(=O)c2c3c(nc4ccccc24)CCN(Cc2ccccc2)C3)cc1 the results were Mcl1 Noxa PPI inactive, 14-3-3 Bad inh inactive, Bim-Mcl-1 inactive, NCF1 inh inactive and Mcl1-Bid inh 94.
Screening Cc1ccc(-c2nc(N/N=C/c3cccc([N+](=O)[O-])c3)c3ccccc3n2)cc1 returned Mcl1 Noxa PPI 54, 14-3-3 Bad inh inactive, Bim-Mcl-1 inactive, NCF1 inh inactive and Mcl1-Bid inh 60.
`CCOc1ccc(-n2c(=O)c3ccccc3c3ccccc3c2=O)cc1` gave Mcl1 Noxa PPI inactive, 14-3-3 Bad inh inactive, NCF1 inh inactive and Mcl1-Bid inh inactive.
Screening COc1ccc(C(=O)C[n+]2ccc(-c3nnc4n3CCCCC4)cc2)cc1 returned Mcl1 Noxa PPI 76, 14-3-3 Bad inh inactive, NCF1 inh inactive and Mcl1-Bid inh inactive.
